Laboratory results from article PMC5540273 (PLoS ONE, 2017).

How the values were obtained:
Conditions in all cases: concentration: 1 μM, replicates: in singlicate; n = 1
YES = system: T1, YES
T1 construct: gene YES1

YSK1 = system: T2, YSK1
T2 construct: gene STK25

YSK4 = system: T3, YSK4
T3 construct: gene MAP3K19

ZAK = system: ZAK
ZAP70 = system: ZAP70
p38-alpha = system: T4, p38-alpha
T4 construct: gene MAPK14

p38-beta = system: T5, p38-beta
T5 construct: gene MAPK11

p38-delta = system: p38-delta
p38-gamma = system: T6, p38-gamma
T6 construct: gene MAPK12
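Further: KINOMEscan kinase panel screen.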

Row | Compound | %Inh (YES) [%] | %Inh (YSK1) [%] | %Inh (YSK4) [%] | %Inh (ZAK) [%] | %Inh (ZAP70) [%] | %Inh (p38-alpha) [%] | %Inh (p38-beta) [%] | %Inh (p38-delta) [%] | %Inh (p38-gamma) [%]
1 | Cc1cccc(-c2nc(-c3ccc(S(C)(=O)=O)cc3)sc2-c2ccnc(NCCc3ccccc3)c2)c1 | 0 | 11 | 0 | 29 | 9 | 82 | 40 | 12 | 16
2 | CN1C(=O)C(Nc2ccc(Cl)c(C(=O)O)c2)=C(c2ccc(Cl)cc2)C1=O [SB-404290] | 6 | 0 | 4 | 0 | 1 | 5 | 2 | 0 | 27
3 | CS(=O)(=O)c1ccc(-c2nc3n(c2-c2ccncc2)CCC3)cc1 [SKF-105942] | 33 | 5 | 1 | 0 | 0 | 0 | 0 | 31 | 14
4 | COc1ccc(Nc2nccc(NCCNC(=O)Nc3ccccc3F)n2)cc1 [GSK1379901] | 23 | 0 | 45 | 37 | 5 | 20 | 0 | 38 | 10
5 | COc1cccc(-c2cc(-c3c[nH]nc3-c3ccccn3)ccn2)c1 [GW680338] | 0 | 0 | 0 | 0 | 10 | 27 | 7 | 20 | 0
6 | O=C(Nc1n[nH]c2cc(-c3cccc(F)c3F)ccc12)C1CC1 [SB-733894] | 0 | 0 | 74 | 0 | 60 | 0 | 2 | 0 | 24
7 | Cn1ccc2ncnc(Oc3ccc(Nc4nc5ccccc5[nH]4)cc3)c21 | 0 | 0 | 14 | 0 | 0 | 5 | 0 | 16 | 0
8 | Nc1ncnc2[nH]c(-c3ccccc3)nc12 [AH5015] | 18 | 0 | 94.4 | 33 | 0 | 0 | 0 | 6 | 0
9 | Cc1ccc(NC(=O)Nc2cc(C(C)(C)C)nn2-c2ccccc2)cc1 [GSK1014915] | 9 | 0 | 19 | 26 | 0 | 99.7 | 87 | 54 | 50
10 | Cc1c(O)cccc1Nc1ccnc2ccc(C(F)(F)F)cc12.Cl [GW466413] | 20 | 0 | 11 | 1 | 0 | 0 | 0 | 24 | 0
11 | Cc1ccc(-c2cc(-c3c[nH]nc3-c3ccccn3)ccn2)cc1 [GW684088] | 17 | 10 | 2 | 0 | 10 | 56 | 0 | 25 | 11
12 | CC(C)(C)c1ccc(C(=O)Nc2cn3cc(Cl)ccc3n2)cc1 | 0 | 0 | 5 | 0 | 4 | 0 | 0 | 39 | 10
13 | Cc1csc(-c2nc(Nc3ccncc3)c3ccccc3n2)n1 [GW869640] | 0 | 0 | 38 | 17 | 18 | 14 | 12 | 0 | 39
14 | Cc1cccc(-c2nc(Nc3cccc(C(N)=O)c3)c3ccccc3n2)n1 [GW876019] | 19 | 12 | 0 | 0 | 0 | 0 | 34 | 16 | 58
15 | CN(C)CCN(C)C(=O)c1cc(-c2ccncc2)c(-c2ccc(Cl)c(O)c2)o1.Cl.Cl [SB-710397] | 0 | 0 | 57 | 41 | 35 | 82 | 0 | 51 | 29
16 | COc1ccccc1-c1ccc2c(NC(=O)C3CC3)n[nH]c2n1 [SB-711239] | 0 | 0 | 0 | 0 | 13 | 26 | 9 | 6 | 2
17 | Cc1c(Cn2ccn3c(=O)cc(N4CCOCC4)nc23)cccc1C(F)(F)F [GSK2289044] | 3 | 0 | 43 | 8 | 0 | 0 | 0 | 12 | 12
18 | Cl.O=C(Nc1cccc(-c2nn3ncccc3c2-c2ccnc(Nc3cccnc3)n2)c1)c1c(F)cccc1F [GSK312879] | 73 | 0 | 32 | 28 | 0 | 3 | 6 | 24 | 0
